Measured values taken from ChEMBL document CHEMBL3988442, “University of Dundee, Small-Polar-MMV Screening Library” (2021).
For some of these results: Results with a measured potency or affinity are listed apart.

Tests used:
Set-up in all cases: scale not given: direction of the effect not stated beside the values
[1] = target: Protein translocase subunit SecA (Escherichia coli (strain K12)) (UniProt P10408); assay: Assay to Identify E. coli SecA ATPase Inhibitors; format: functional; settings: 30 µM
Protein translocase subunit SecA (Escherichia coli (strain K12)), sequence (P10408 whole entry): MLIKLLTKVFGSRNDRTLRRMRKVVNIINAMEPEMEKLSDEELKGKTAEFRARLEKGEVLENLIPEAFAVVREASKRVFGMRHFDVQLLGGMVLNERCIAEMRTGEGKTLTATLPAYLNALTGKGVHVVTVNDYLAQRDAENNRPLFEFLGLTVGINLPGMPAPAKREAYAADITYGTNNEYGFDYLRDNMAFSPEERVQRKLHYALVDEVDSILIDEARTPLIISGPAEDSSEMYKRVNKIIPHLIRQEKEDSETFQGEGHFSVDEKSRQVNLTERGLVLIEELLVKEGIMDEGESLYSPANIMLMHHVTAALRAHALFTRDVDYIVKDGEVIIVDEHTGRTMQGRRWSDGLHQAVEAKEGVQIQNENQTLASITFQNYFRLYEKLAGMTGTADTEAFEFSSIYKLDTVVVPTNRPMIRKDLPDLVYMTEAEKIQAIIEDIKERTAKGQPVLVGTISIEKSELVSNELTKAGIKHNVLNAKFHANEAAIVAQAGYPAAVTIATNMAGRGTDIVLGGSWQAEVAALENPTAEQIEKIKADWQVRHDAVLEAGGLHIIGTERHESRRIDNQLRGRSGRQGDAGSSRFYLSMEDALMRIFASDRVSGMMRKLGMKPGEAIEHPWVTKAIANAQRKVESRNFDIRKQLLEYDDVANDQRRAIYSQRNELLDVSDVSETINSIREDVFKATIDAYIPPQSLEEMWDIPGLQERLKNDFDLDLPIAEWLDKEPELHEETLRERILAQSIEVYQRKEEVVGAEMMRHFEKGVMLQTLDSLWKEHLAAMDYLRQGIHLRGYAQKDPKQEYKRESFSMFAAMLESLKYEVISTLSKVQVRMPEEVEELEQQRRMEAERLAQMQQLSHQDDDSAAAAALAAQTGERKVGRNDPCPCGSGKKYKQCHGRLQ

[2] = target: T1, Ubiquitin-activating enzyme e1, putative (Leishmania donovani (strain BPK282A1)) (UniProt E9BSI1); assay: Leishmania donovani Ubiquitin Activating Enzyme (LdE1); format: functional; settings: 30 µM
T1 sequence (whole entry): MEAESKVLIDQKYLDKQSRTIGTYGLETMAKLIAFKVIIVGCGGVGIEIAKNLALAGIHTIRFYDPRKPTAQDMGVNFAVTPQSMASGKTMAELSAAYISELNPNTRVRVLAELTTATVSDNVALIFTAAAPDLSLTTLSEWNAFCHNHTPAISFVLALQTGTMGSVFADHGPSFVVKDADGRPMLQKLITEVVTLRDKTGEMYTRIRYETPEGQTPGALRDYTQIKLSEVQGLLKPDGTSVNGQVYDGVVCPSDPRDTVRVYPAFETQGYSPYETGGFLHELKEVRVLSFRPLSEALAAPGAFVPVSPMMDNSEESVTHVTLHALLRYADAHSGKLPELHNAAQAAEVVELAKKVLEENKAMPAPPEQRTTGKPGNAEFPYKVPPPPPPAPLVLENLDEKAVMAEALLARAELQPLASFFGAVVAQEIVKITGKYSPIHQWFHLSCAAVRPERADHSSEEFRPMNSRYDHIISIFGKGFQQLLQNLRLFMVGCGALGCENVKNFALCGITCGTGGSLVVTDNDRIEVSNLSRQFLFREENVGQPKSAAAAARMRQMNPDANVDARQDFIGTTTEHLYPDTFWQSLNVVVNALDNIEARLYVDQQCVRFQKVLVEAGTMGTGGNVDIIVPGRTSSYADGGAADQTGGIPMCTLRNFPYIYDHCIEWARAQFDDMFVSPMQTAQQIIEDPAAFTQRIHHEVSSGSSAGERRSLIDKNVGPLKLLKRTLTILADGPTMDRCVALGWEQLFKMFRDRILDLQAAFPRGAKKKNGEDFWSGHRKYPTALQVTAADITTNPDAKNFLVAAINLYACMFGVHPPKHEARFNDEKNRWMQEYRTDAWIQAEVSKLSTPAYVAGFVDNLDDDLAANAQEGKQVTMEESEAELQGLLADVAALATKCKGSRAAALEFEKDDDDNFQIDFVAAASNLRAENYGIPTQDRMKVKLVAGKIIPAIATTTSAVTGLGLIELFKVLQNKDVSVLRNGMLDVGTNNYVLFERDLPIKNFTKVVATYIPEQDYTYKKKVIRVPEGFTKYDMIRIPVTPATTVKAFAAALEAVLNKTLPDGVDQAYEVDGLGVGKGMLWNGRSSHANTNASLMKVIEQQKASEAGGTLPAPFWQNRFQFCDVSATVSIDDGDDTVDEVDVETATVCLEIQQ

[3] = target: AMP-activated protein kinase, AMPK (Homo sapiens) (UniProt P54646+O43741+P54619+Q9UGJ0+Q9Y478+Q13131+Q9UGI9); assay: AMP-dependent Kinase enzyme assay. An in vitro enzyme assay that detects ADP turnover that is directly proportional to AMPK activity. This uses naive AMPK that is activated during the assay with MK-8722; format: functional; settings: 30 µM
[4] = target: Sialic acid-binding Ig-like lectin 9 (Homo sapiens) (UniProt Q9Y336); assay: Hs-Siglec9 ALPHAscreen SOP 20170721; settings: 10 µM
Sialic acid-binding Ig-like lectin 9 (Homo sapiens), sequence (Q9Y336 whole entry): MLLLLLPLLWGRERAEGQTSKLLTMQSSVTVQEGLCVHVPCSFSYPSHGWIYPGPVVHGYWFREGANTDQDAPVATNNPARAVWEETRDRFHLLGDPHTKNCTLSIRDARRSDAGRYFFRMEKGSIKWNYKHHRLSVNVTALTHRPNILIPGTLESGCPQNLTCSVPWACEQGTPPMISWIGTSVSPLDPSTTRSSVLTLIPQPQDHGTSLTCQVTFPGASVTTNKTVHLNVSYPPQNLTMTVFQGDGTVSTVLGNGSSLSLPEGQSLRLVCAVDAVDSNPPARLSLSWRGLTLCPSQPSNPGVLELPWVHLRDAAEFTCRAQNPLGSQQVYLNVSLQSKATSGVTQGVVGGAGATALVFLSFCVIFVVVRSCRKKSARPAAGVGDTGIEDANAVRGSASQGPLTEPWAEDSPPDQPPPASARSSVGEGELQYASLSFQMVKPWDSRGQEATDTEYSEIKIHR

[5] = tested on: Trypanosoma cruzi; assay: Trypanosoma cruzi phosphomannomutase and mannose-1-phosphate guanylyltransferase assay; format: functional; settings: 10 µM
[6] = target: T2, Arginase-2, mitochondrial (Homo sapiens) (UniProt P78540); assay: in vitro enzyme assay to detect the production of urea directly proportional to the activity of Arginase II; format: functional; settings: 33.3 µM; also: in the data most compounds retested in dose-response had high values
T2 sequence (whole entry): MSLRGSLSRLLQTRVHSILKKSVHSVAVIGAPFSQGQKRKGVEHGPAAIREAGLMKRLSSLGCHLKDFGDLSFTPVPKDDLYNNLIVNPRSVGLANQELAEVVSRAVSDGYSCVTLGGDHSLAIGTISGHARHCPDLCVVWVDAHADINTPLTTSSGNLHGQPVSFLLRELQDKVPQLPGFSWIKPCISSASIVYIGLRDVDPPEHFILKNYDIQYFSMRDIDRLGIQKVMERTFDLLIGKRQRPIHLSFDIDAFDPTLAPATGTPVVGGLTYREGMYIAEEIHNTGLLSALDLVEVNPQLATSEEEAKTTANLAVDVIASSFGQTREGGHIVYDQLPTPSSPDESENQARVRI

[7] = target: T3, Proteasome subunit beta (Trypanosoma cruzi) (UniProt O96673); assay: Trypanosoma cruzi proteasome chymotrypsin-like activity (TcProtChymo) assay.; also: in the data most compounds retested in dose-response had high values; format: functional; settings: 9.37 µM
T3 sequence (whole entry): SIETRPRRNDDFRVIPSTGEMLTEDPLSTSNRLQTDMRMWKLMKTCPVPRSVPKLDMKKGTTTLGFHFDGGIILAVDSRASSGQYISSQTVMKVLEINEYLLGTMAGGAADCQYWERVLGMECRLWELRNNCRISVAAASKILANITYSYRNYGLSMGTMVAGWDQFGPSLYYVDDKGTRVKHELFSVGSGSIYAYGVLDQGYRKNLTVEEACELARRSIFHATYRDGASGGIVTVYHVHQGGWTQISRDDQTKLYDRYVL

[8] = species on record: Homo sapiens; assay: To identify inhibition of the IFN signalling (Jak-Stat) pathway via expression of an eGFP reporter gene under the control of an IFN-stimulated response element (ISRE) containing MxA promoter.; format: functional; settings: 30 µM
[9] = target: T4, Tyrosyl-tRNA synthetase, putative (Trypanosoma cruzi (strain CL Brener)) (UniProt Q4DSP6); assay: Trypanosoma cruzi tyrosyl tRNA synthetase (TcYRS) _High Tyrosine SOP; format: functional; settings: 30 µM; also: in the data most compounds retested in dose-response had high values
T4 sequence (whole entry): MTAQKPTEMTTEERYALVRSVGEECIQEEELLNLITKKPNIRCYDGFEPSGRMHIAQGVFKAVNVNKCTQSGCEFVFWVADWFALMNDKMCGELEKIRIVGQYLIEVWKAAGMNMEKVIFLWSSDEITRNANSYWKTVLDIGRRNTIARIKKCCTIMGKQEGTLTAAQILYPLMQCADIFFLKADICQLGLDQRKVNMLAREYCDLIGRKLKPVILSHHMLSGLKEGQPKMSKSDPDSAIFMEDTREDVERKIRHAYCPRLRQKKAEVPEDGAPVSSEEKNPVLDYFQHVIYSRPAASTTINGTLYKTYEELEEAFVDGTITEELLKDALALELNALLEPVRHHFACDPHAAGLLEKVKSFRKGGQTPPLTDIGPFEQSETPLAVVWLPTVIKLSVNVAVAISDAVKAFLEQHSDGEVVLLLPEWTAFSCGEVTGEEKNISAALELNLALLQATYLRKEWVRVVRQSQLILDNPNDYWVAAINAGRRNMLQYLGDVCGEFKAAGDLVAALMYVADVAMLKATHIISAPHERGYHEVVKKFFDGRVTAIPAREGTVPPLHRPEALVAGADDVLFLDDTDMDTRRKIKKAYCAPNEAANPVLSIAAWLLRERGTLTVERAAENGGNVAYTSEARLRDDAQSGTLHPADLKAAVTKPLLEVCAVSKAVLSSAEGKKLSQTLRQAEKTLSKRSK

[10] = target: T4, Tyrosyl-tRNA synthetase, putative (Trypanosoma cruzi (strain CL Brener)); assay: Trypanosoma cruzi tyrosyl tRNA synthetase (TcYRS) SOP; format: functional; settings: 30 µM
[11] = target: Chromo domain-containing protein 1 (Saccharomyces cerevisiae (strain ATCC 204508 / S288c) (Baker's yeast)) (UniProt P32657); assay: ScCHD-1 Enzyme Inhibition Assay; format: functional; settings: 30 µM; also: in the data most compounds retested in dose-response had high values
Chromo domain-containing protein 1 (Saccharomyces cerevisiae (strain ATCC 204508 / S288c) (Baker's yeast)), sequence (P32657 whole entry, the tested form may be a part): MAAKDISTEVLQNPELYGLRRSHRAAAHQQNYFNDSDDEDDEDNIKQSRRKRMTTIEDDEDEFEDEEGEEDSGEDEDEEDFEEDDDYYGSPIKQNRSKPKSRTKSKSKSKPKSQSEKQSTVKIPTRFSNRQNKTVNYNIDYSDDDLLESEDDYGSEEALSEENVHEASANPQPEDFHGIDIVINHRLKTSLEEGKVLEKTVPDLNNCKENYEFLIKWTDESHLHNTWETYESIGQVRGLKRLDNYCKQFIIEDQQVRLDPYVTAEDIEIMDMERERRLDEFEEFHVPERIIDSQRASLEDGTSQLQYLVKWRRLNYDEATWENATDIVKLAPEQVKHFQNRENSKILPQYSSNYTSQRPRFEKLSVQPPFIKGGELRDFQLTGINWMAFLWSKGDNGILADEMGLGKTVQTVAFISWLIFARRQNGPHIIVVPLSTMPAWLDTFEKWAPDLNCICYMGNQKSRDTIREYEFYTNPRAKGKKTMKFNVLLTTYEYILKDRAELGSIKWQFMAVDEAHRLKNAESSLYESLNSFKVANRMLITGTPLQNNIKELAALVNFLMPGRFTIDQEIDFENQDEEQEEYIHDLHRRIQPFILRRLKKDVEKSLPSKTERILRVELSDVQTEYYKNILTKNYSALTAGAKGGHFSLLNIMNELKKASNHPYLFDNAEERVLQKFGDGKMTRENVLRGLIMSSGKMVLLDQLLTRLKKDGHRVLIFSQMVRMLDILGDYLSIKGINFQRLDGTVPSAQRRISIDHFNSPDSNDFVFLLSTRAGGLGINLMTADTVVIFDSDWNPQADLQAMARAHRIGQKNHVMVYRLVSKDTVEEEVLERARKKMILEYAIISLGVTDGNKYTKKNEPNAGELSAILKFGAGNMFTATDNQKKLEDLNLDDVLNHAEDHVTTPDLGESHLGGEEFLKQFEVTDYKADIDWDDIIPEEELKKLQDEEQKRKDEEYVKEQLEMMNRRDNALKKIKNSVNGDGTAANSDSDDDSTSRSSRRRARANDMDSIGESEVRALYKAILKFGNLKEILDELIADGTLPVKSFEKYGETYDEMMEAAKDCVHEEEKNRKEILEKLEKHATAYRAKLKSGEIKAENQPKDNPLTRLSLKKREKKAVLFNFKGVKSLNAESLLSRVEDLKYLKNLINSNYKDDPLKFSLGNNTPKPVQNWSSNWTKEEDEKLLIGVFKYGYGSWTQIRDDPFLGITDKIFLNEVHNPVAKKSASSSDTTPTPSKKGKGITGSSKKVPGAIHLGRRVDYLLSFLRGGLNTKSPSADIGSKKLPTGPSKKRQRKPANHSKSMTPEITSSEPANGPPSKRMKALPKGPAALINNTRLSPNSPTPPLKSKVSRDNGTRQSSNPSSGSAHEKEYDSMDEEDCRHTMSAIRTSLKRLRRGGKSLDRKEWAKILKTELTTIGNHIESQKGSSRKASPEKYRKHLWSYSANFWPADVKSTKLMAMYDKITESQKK

With C[C@@H]1CN(C(=O)c2ccc(C#N)nc2)C[C@@]1(O)C1CC1 the Percent Effect [1] was -4.79%, the Percent Effect [2] was 13.5% and the Percent Effect [3] was -4.57%. The Percent Effect [4] was 30.4%, the Percent Effect [5] was 9.65% and the Percent Effect [6] was -1.91%. It also gave a Percent Effect [7] of 5%, a Percent Effect [8] of 1.76% and a Percent Effect [9] of 2.65%. For the same compound, the Percent Effect [10] was 14.6% and the Percent Effect [11] was -12.3%.
Compound O=C(C1CC1)N1CCC(c2nc(O)c3c(n2)CCN(C2CCCC2)C3)C1 (stereo unspecified) has a Percent Effect [1] of -5.51%, a Percent Effect [2] of 13.3% and a Percent Effect [3] of 6.57%. For the same compound, the Percent Effect [4] was -6.26%, the Percent Effect [5] was -4.33% and the Percent Effect [6] was 1.17%. For the same compound, the Percent Effect [7] was 5.55%, the Percent Effect [8] was 11.8% and the Percent Effect [9] was 1.06%. It also gave a Percent Effect [10] of 6.41% and a Percent Effect [11] of -7.54%.
CCOc1ccccc1C(=O)NS(=O)(=O)c1ccc2c(c1)OCCCO2 showed a Percent Effect [1] of -5.62%, a Percent Effect [2] of 5.26% and a Percent Effect [3] of -3.19%. The Percent Effect [4] was 0.997%, the Percent Effect [5] was 3.08% and the Percent Effect [6] was -3.24%. For the same compound, the Percent Effect [7] was 8.04%, the Percent Effect [8] was 7.05% and the Percent Effect [9] was -29.1%. It also gave a Percent Effect [10] of -21% and a Percent Effect [11] of -8.5%.
For Cc1nc(CNC(=O)Cn2nc(-c3ccc(F)cc3)oc2=O)cs1, the Percent Effect [1] was -2.4%, the Percent Effect [2] was 15.8% and the Percent Effect [3] was 10.4%. It also gave a Percent Effect [4] of 6.52%, a Percent Effect [5] of -1.32% and a Percent Effect [6] of -4.21%. For the same compound, the Percent Effect [7] was 3.17%, the Percent Effect [8] was 8.37% and the Percent Effect [9] was 7.35%. The Percent Effect [10] was 12.2% and the Percent Effect [11] was -5.84%.
Cn1c(CN2CCOCC2)nnc1C1CCN(C(=O)C2CCCC2)CC1 was tested, and the Percent Effect [1] was 0.739%, the Percent Effect [2] was 13.5% and the Percent Effect [3] was 1.53%. For the same compound, the Percent Effect [4] was 14.3%, the Percent Effect [5] was 3.09% and the Percent Effect [6] was 0.476%. For the same compound, the Percent Effect [7] was 20.9%, the Percent Effect [8] was 2.19% and the Percent Effect [9] was 5.82%. The Percent Effect [10] was 19.5% and the Percent Effect [11] was -4.58%.
With CSCc1cccc(C(=O)N2CCN(CC(C)O)CC2)c1 (stereo unspecified) the Percent Effect [1] was -1.86%, the Percent Effect [2] was -2.6% and the Percent Effect [3] was -1.05%. It also gave a Percent Effect [4] of 3.73%, a Percent Effect [5] of -7.68% and a Percent Effect [6] of 2.13%. The Percent Effect [7] was 11.8%, the Percent Effect [8] was 17.2% and the Percent Effect [9] was 1.94%. For the same compound, the Percent Effect [10] was -2.44% and the Percent Effect [11] was -1.72%.
CCc1nc(CN(C)C2CCN(Cc3ccc(C#N)cc3F)C2)no1 (stereo unspecified) was tested, and the Percent Effect [1] was -6.15%, the Percent Effect [2] was 10.8% and the Percent Effect [3] was -3.61%. The Percent Effect [4] was -0.906%, the Percent Effect [5] was -6.7% and the Percent Effect [6] was -6.01%. The Percent Effect [7] was 12.6%, the Percent Effect [8] was 20.8% and the Percent Effect [9] was 7.39%. For the same compound, the Percent Effect [10] was 1.24% and the Percent Effect [11] was -7.82%.
CC(C)(C)c1ncc2c(n1)CN(C(=O)c1ccncc1)C2 showed a Percent Effect [1] of -2.88%, a Percent Effect [2] of 5.48% and a Percent Effect [3] of -0.32%. It also gave a Percent Effect [4] of 6.45%, a Percent Effect [5] of -3.57% and a Percent Effect [6] of -3.19%. For the same compound, the Percent Effect [7] was 17.7%, the Percent Effect [8] was -6.92% and the Percent Effect [9] was 9.38%. It also gave a Percent Effect [10] of 16.1% and a Percent Effect [11] of -0.422%.
With COCc1nc2n(n1)CCCC2Nc1nc(C2CC2)ns1 (stereo unspecified) the Percent Effect [1] was -2.6%, the Percent Effect [2] was 5.33% and the Percent Effect [3] was -1.82%. For the same compound, the Percent Effect [4] was 23.5%, the Percent Effect [5] was 2.82% and the Percent Effect [6] was 16.1%. The Percent Effect [7] was 13.6%, the Percent Effect [8] was -2.26% and the Percent Effect [9] was 4.92%. The Percent Effect [10] was 13.6% and the Percent Effect [11] was -5.92%.
Work on O=C(CCNc1ncccn1)NCCOc1ccc2c(c1)CCC2 yielded a Percent Effect [1] of -3.51%, a Percent Effect [2] of 15.8% and a Percent Effect [3] of -0.433%. It also gave a Percent Effect [4] of -5.56%, a Percent Effect [5] of -4.39% and a Percent Effect [6] of -2.52%. The Percent Effect [7] was 6.68%, the Percent Effect [8] was 1.31% and the Percent Effect [9] was 5.42%. It also gave a Percent Effect [10] of 18.5% and a Percent Effect [11] of -3.74%.
Work on Cc1cnn(CC2CCCN2C(=O)c2cn(-c3ccccc3)nc2C)c1 (stereo unspecified) yielded a Percent Effect [1] of -2.73%, a Percent Effect [2] of 2.7% and a Percent Effect [3] of -10.7%. It also gave a Percent Effect [4] of 13.6%, a Percent Effect [5] of 1.6% and a Percent Effect [6] of -3.61%. It also gave a Percent Effect [7] of -4.32%, a Percent Effect [8] of -0.766% and a Percent Effect [9] of 7.39%. For the same compound, the Percent Effect [10] was 11.1% and the Percent Effect [11] was -6.26%.
